The list is not random: actives were taken first. Their share in the collection is about 10%.
CtBP-E1A blk: qHTS Assay for Inhibitors of the CtBP/E1A Interaction; AlphaScreen GST-E1A/His-CtBP binding, 1536-well; stronger effect = lower value; actives 0.49% (n = 340,000); AID 651724, 2012; activity change, % (concentration not given with the values); CtBP / adenovirus E1A interaction (AlphaScreen); in the data active = activity change below about -65%; inconclusive = mostly about -30% to -63%; note: % is set by controls: 0 for no effect and ±100 for the full control effect
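Homogeneous bead-based format: GST-tagged E1A captured on glutathione donor beads, His-tagged CtBP on nickel acceptor beads; compounds precede bead addition by 2 h at 37 °C.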
G9a inh: qHTS Assay for Inhibitors of Histone Lysine Methyltransferase G9a | Histone-lysine N-methyltransferase EHMT2 (Homo sapiens), Q96KQ7 | G9a H3K9 monomethylation, AlphaScreen, 2 h | Potency, µM (top dose mostly 102 µM), without a hit: at the top dose activity, negative = inhibition, actives largely listed as inhibitors | actives 8.8% (n = 350,000); note: potency is the fitted concentration of half-maximal effect; % is set by controls: 0 for no effect and ±100 for the full control effect; nearly all actives have a fitted effect of over 75% in size
Target sequence (Q96KQ7 913-1193 limits assumed): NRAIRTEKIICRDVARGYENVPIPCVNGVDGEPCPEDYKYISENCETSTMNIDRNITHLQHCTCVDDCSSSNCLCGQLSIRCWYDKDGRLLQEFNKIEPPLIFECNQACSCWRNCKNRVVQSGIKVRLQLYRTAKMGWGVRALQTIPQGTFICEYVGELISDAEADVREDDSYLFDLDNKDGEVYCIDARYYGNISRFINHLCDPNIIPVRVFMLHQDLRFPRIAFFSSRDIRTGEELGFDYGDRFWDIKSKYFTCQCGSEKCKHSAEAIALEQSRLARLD
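Compounds were preincubated with 20 nM G9a for 15 min, after which biotinylated H3K9 peptide (500 nM) and SAM (20 uM) started a 2 h room-temperature reaction. Monomethylated product was quantified by antibody-based AlphaScreen chemiluminescence.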
HP1b binding inh: HTS for Inhibitors of HP1-beta Chromodomain Interactions with Methylated Histone Tails; Potency, µM (doses to about 114 µM), without a hit: top-dose activity change, negative = inhibition, most hits filed as inhibitors; AlphaScreen HP1-beta / biotin-H3K9me3 peptide binding; Chromobox protein homolog 1 (Homo sapiens), P83916; actives 0.56% (n = 390,000); note: potency is the fitted concentration of half-maximal effect; nearly all actives have a fitted effect of over 70% in size
Target sequence (P83916 whole entry, looked up): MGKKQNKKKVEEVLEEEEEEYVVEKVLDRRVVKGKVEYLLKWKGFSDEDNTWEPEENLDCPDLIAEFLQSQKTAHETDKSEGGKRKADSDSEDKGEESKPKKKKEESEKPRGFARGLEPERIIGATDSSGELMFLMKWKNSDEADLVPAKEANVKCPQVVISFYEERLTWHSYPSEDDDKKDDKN
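HP1-beta protein (50 nM final) preincubated 30 min at room temperature with biotinylated H3(1-18)K9me3 peptide (50 nM) in PBS pH 7.4, 0.01% Tween-20, then compound added for 30 min. AlphaScreen streptavidin donor/nickel chelate acceptor beads (10 ug/mL final), 30 min dark, luminescence read.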
Six1-Eya2 blk: qHTS Assay for Inhibitors of the Six1/Eya2 Interaction. AlphaScreen GST-Six1/His-Eya2 binding, biochemical; stronger effect = lower value. activity change, % (no concentration beside the values). actives 0.56% (n = 360,000). AID 651725, 2012; in the data active = activity change below about -65%; inconclusive = mostly about -30% to -63%; note: % is set by controls: 0 for no effect and ±100 for the full control effect
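AlphaScreen luminescence read after one hour at 37 °C in darkness. Pin-transferred compounds met GST-Six1 and His-Eya2 protein (5X stock 250 nM/500 nM) plus glutathione donor and Ni-chelate acceptor beads (5X, 50 ug/mL).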
JMJD2A Tudor inh: qHTS Assay for Inhibitors of JMJD2A-Tudor Domain; Lysine-specific demethylase 4A (Homo sapiens), O75164; AlphaScreen JMJD2A-Tudor / H3K4me3 peptide binding; Potency, µM (series often up to 114 µM), inactives show at the highest dose activity change, negative = inhibition, usual class: inhibitors; actives 4.4% (n = 390,000); note: potency is the fitted concentration of half-maximal effect; % is set by controls: 0 for no effect and ±100 for the full control effect; nearly all actives have a fitted effect of over 50% in size
BAZ2B block: qHTS Assay for Inhibitors of BAZ2B; Bromodomain adjacent to zinc finger domain protein 2B (Homo sapiens), Q9UIF8; AlphaScreen BAZ2B-H3K14Ac peptide displacement; Potency, µM (doses to about 114 µM), inactives show top-dose activity change, negative = inhibition, hits mostly inhibitors; actives 4.4% (n = 360,000); AID 504333, 2011; note: potency is the fitted concentration of half-maximal effect; % is set by controls: 0 for no effect and ±100 for the full control effect; nearly all actives have a fitted effect of over 60% in size
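Multi-concentration screen (max 110 uM) measuring displacement of acetylated histone H3 peptide from BAZ2B by AlphaScreen, using 50 nM protein, 50 nM peptide and 10 ug/mL streptavidin donor plus Ni-chelate acceptor beads.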
* hit, by the source's call; [ ] = remark or other dose. Unless noted, calls come from the whole dose curve; as a rule, active = well fitted inhibition curve with a large enough effect; inconclusive = small, poorly fitted or top-dose-only effect; inactive = no such curve, though single readings can be large or run the other way.

How did CCCc1cc(=O)[nH]c(SCC(=O)c2ccc(S(=O)(=O)N3CCCC3)cc2)n1 do in these assays?
CtBP-E1A blk: 6; G9a inh: 50µM*; HP1b binding inh: -6%; Six1-Eya2 blk: 1; JMJD2A Tudor inh: -19%; BAZ2B block: 6%

What do the screens show for `COC(=O)c1ccc(Oc2nc(Nc3ccc(C)c(C)c3)nc(N(C)C)n2)cc1`?
CtBP-E1A blk: -8; G9a inh: 14%[59 µM]; HP1b binding inh: 14%; Six1-Eya2 blk: -9; JMJD2A Tudor inh: -15%; BAZ2B block: -26%

What do the screens show for `COc1cc(C(CCN2CCOCC2)c2c(OC)cc(OC)c3ccc(=O)oc23)cc(OC)c1OC` (stereo not given)?
G9a inh: -6%[59 µM]

How did CCOC(=O)C(=O)NNc1ccc(C)cc1 do in these assays?
CtBP-E1A blk: -13; G9a inh: inconclusive; HP1b binding inh: 30%; Six1-Eya2 blk: -1; JMJD2A Tudor inh: -6%; BAZ2B block: 3%

How did CCN(CC)CCNc1nc(-c2ccco2)c2c(c1C#N)CC(C)(C)OC2 do in these assays?
CtBP-E1A blk: -1; G9a inh: 6%; HP1b binding inh: 24%; Six1-Eya2 blk: -1; JMJD2A Tudor inh: -10%; BAZ2B block: 2%

What do the screens show for `O=c1c2cn[nH]c2[nH]c(=S)n1-c1ccccc1`?
CtBP-E1A blk: 8; G9a inh: 8.9µM*; HP1b binding inh: 5%; Six1-Eya2 blk: 14; JMJD2A Tudor inh: 79µM*; BAZ2B block: -4%

Results for CC(=O)Oc1ccc(N2C(=O)C3C4C=CC(O4)C3C2=O)cc1 (stereo not given) ?
CtBP-E1A blk: 9; G9a inh: 3.5µM*; HP1b binding inh: inconclusive; Six1-Eya2 blk: -2; JMJD2A Tudor inh: inconclusive; BAZ2B block: -28%

What do the screens show for `CC1CN(S(=O)(=O)c2ccc(C(=O)N(CCCN(C)C)c3nc4cc5c(cc4s3)OCCO5)cc2)CC(C)O1` (stereo not given)?
CtBP-E1A blk: 0; G9a inh: 50µM*; HP1b binding inh: 4%; Six1-Eya2 blk: -8; JMJD2A Tudor inh: -36%; BAZ2B block: -5%

How did O=C(NC1CC1)C1CCN(c2ncccn2)CC1 do in these assays?
CtBP-E1A blk: 0; G9a inh: 21%; HP1b binding inh: 1%; Six1-Eya2 blk: -1; JMJD2A Tudor inh: -6%; BAZ2B block: -1%

What do the screens show for `CN(C)c1ccc(CNC(=O)CCc2ccc(S(=O)(=O)N3CCCCCC3)cc2)cc1`?
CtBP-E1A blk: -25; G9a inh: 28µM*; HP1b binding inh: -22%; Six1-Eya2 blk: -24; JMJD2A Tudor inh: 50µM*; BAZ2B block: 45µM*

What do the screens show for `COCCNC(=O)/C(C#N)=C/c1cc(Br)c(O)c(OC)c1`?
CtBP-E1A blk: 0; G9a inh: 14µM*; HP1b binding inh: 1%; Six1-Eya2 blk: 4; JMJD2A Tudor inh: -9%; BAZ2B block: -12%

What do the screens show for `Cc1ccn(CC(=O)N2CCCC(N3CCN(c4cccc(C(F)(F)F)c4)CC3)C2)n1` (stereo not given)?
CtBP-E1A blk: -7; Six1-Eya2 blk: 0

Results for COc1ccccc1CN1CC(C(=O)NCCCCc2ccccn2)CCC1=O (stereo not given) ?
CtBP-E1A blk: -3; Six1-Eya2 blk: -4

Results for CN(C)c1ccc(/C=C2/C[N+](C)(C)C/C(=C/c3ccc(N(C)C)cc3)C2=O)cc1 ?
CtBP-E1A blk: 13; HP1b binding inh: 40µM*; Six1-Eya2 blk: -8; JMJD2A Tudor inh: 40µM*

What do the screens show for `C=CCOc1ccc(/C=C/C(=O)N2CCCN(S(=O)(=O)c3c(C)noc3C)CC2)cc1`?
CtBP-E1A blk: 2; G9a inh: 45µM*; HP1b binding inh: 19%; Six1-Eya2 blk: 3; JMJD2A Tudor inh: -6%; BAZ2B block: -5%

Results for CC1=NN(c2ccccc2)C(=O)C1C(=O)c1ccc(Cl)cc1 (stereo not given) ?
CtBP-E1A blk: 25; G9a inh: 40µM*; HP1b binding inh: 77%; Six1-Eya2 blk: 2; JMJD2A Tudor inh: -12%; BAZ2B block: -28%

Results for CCN(CC)Cc1cc(C(=O)O)c(C)o1 ?
CtBP-E1A blk: 19; G9a inh: 0%; HP1b binding inh: 52%; Six1-Eya2 blk: 1; JMJD2A Tudor inh: -3%; BAZ2B block: -11%

Results for COc1cccc(-c2nnc3n2N=C(c2c(OC)cccc2OC)CS3)c1 ?
JMJD2A Tudor inh: -19%

Results for CCOc1ccc(Nc2cc(C)nc(-n3nc(C)cc3C)n2)cc1 ?
CtBP-E1A blk: -79*; G9a inh: 4%[2.33 µM]; HP1b binding inh: 23%; Six1-Eya2 blk: -68*; JMJD2A Tudor inh: inconclusive; BAZ2B block: inconclusive

How did CCOC(=O)C(=NCCCN(C)C)NNc1cc(C(F)(F)F)ccc1Cl do in these assays?
CtBP-E1A blk: -4; G9a inh: 40µM*; HP1b binding inh: inconclusive; Six1-Eya2 blk: 0; JMJD2A Tudor inh: 45µM*; BAZ2B block: -34%

How did Cn1c(=O)c2c(nc(CN3CCN(Cc4ccccc4)CC3)n2Cc2ccccc2)n(C)c1=O do in these assays?
G9a inh: -11%; BAZ2B block: 11%

What do the screens show for `Cc1ccc(C(=O)Cn2cncn2)cc1`?
CtBP-E1A blk: 3; G9a inh: 50µM*; HP1b binding inh: 4%; Six1-Eya2 blk: 3; JMJD2A Tudor inh: -29%; BAZ2B block: -24%

Results for CCn1c(C)cs/c1=N\C(=S)Nc1ccccc1C ?
CtBP-E1A blk: -2; G9a inh: inconclusive; HP1b binding inh: -17%; Six1-Eya2 blk: 0; JMJD2A Tudor inh: inconclusive; BAZ2B block: 40µM*

What do the screens show for `CCCCn1c(SCC(=O)OCC)nc2c1c(=O)[nH]c(=O)n2C`?
CtBP-E1A blk: -2; G9a inh: 10µM*; HP1b binding inh: -10%; Six1-Eya2 blk: 0; JMJD2A Tudor inh: -18%; BAZ2B block: 8%

High-throughput results: PubChem BioAssay, National Center for Advancing Translational Sciences (NCATS)
